The values that follow come from PubChem BioAssay.

This assay is described as follows: probe aShh binding to arrayed compounds – biochemical, biotinylated probe, 635/667 nm fluorescence, primary screen (AID 1114).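 Note: probe is biotin-labelled aShh protein from a stem cell growth factor screen; measures binding of labelled protein to compounds printed on the slide; score merges feature fluorescence at 667 nm with signal-to-noise.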 To be noted: small-molecule microarray, higher = more signal.
Take `CC(C)(C)N1CC=CC23O[C@@H]4/C=C\CCCOC(=O)C4[C@H]2C(=O)N(CCCO)[C@@H]3C1=O` (stereo partly specified): the composite z-score was -0.0192. The result for `Cc1ccc(S[C@]2(C(=O)NCCCN(C)C)CC(=O)N(C3Cc4ccccc4C3)[C@@H]2c2ccc(CO)cc2I)cc1` reads 0.207; that for `CCOc1cc(C(O)C2C=CC3C(=O)N(c4ccccc4)C(=O)C3N2Nc2ccccc2F)ccc1O` (stereo unspecified), 0.536; that for `Cc1ccc(F)cc1S(=O)(=O)N[C@H]1CCN(Cc2ccc(OC(C)C)cc2)C1`, -0.0959. For `COC(=O)C(CC#Cc1ccc2c(c1)[C@]1(C(=O)N2)[C@H](c2ccc(OCCO)cc2)N2[C@H](c3ccccc3)[C@H](c3ccccc3)OC(=O)[C@H]2[C@@H]1C(=O)N1CCCCCCC1)C(=O)OC`, the composite z-score is 2.81. The result for `[N-]=[N+]=Nc1ccccc1C[C@]1(C(=O)N2CCOCC2)N=C(c2ccc(OCCCO)cc2)O[C@H]1c1ccccc1N=[N+]=[N-]` reads 0.275; that for `O=C(NC1CC1)[C@@H]1c2ccccc2C(=O)N(Cc2ccc(OC(F)(F)F)cc2)[C@H]1c1ccc(CO)cc1`, -0.0735.

For `CN(C)CCCC[C@@H]1NC(=O)[C@H]2C[C@@H](C(=O)O)[C@@H](c3ccc(O)cc3)N2C1=O`, the composite z-score was 1.5.

`CO[C@H]1O[C@H](CO)[C@@H](OC(=O)Nc2ccccc2)[C@H](OC(=O)Nc2ccccc2)[C@H]1OC(=O)Nc1ccccc1` gave a composite z-score of -0.0709. Turning to `[N-]=[N+]=NCc1ccccc1[C@@H]1OC(c2ccc(OCCCO)cc2)=N[C@]1(Cc1ccccc1N=[N+]=[N-])C(=O)O`, the composite z-score is 0.541. The result for `CC(C)=CCCC(C)=CC(O)C1C=CC2C(=O)NC(=O)C2N1Nc1ccc(Cl)cc1Cl` (stereo unspecified) reads 0.14; that for `CC(C)C(=C=CC[C@H](O)c1ccccc1OCCO)C[C@H](O)c1cc(Cl)cc(Cl)c1O`, 0.0048. The result for `COc1ccc(C(=O)Nc2ccc3c(c2)[C@@]2(O[C@H](CCO)[C@@H]([Si](C)(C)c4ccc(OC)cc4)[C@@H]2C)C(=O)N3Cc2ccccc2)cc1` reads -0.0782; that for `CC(C)(C)OC(=O)CC[C@@]1(C(=O)NCCN2CCOCC2)N=C(c2ccc(OCCCO)cc2)O[C@@H]1c1ccccc1CN=[N+]=[N-]`, -0.324; that for `CC(C)C(CO)N1C(=O)[C@@H]2C3C(=O)OCCC/C=C\[C@H]3OC23C=CCN(Cc2ccccc2)C(=O)[C@@H]13` (stereo partly specified), 0.254. `COC(=O)C(CC#Cc1ccc2c(c1)[C@]1(C(=O)N2)[C@H](C(=O)N2CCc3cc(OC)c(OC)cc3C2)[C@H]2C(=O)O[C@H](c3ccccc3)[C@H](c3ccccc3)N2[C@@H]1c1ccccc1OCCO)C(=O)OC`: the composite z-score was -0.0289.

In turn, `CC(C)=CCCC=C(C)C(O)C1C=CC2C(=O)N(c3ccccc3)C(=O)C2N1Nc1ccc(C#N)cc1` (stereo unspecified) had a composite z-score of -0.0769.

`C=CCC(OC(C)=O)[C@@H]1[C@@H](N(Cc2cccc3ccccc23)C(=O)Cc2ccc(OC)cc2)c2cc(OCCCO)ccc2N1C(=O)Cc1ccc2ccccc2c1` (stereo partly specified) returned a composite z-score of -0.138. The result for `CN1C(=O)C2C=CC(C(O)c3ccc(-c4ccccc4)s3)N(NC(=O)OC(C)(C)C)C2C1=O` (stereo unspecified) reads -0.279; that for `COC(=O)[C@@]1(Cc2ccccc2)N=C(c2ccc(OCCCO)cc2)O[C@H]1c1ccccc1CN=[N+]=[N-]`, -0.153; that for `COc1ccc([Si](C)(C)[C@H]2[C@H](CC(=O)N3Cc4ccccc4C[C@H]3CO)O[C@@]3(C(=O)N(C)c4ccccc43)[C@@H]2C)cc1`, -0.0146. The result for `C=CCC(OC(C)=O)[C@@H]1[C@@H](N(Cc2cc3ccccc3o2)C(=O)c2cccc3ccccc23)c2cc(OCCCO)ccc2N1C(=O)c1ccc2ccccc2n1` (stereo partly specified) reads -0.0813. The result for `CCOC(=O)C[C@H]1[C@H](OC(=O)c2ccccc2-c2ccccc2)[C@@H](NC(=O)C2CCCCC2)c2cc(OCCCO)ccc2N1C(=O)c1ccc2ccccc2n1` reads 0.0611. With `O=C1C2C=CC(C(O)C3CCCCC3)N(n3cnnc3)C2C(=O)N1Cc1ccccc1` (stereo unspecified), the composite z-score was -0.0064. With `C=CCOC(=O)[C@@H]1[C@H]2C(=O)O[C@H](c3ccccc3)[C@H](c3ccccc3)N2[C@H](c2ccc(OCCOC(=O)[C@H]3C[C@H]4C(=O)N[C@@H](CCCCN(C)C)C(=O)N4[C@H]3c3ccc(O)cc3)cc2)[C@@]12C(=O)Nc1ccc(I)cc12`, the composite z-score was -0.0578. The result for `O=C1C[C@]2(c3ccc([N+](=O)[O-])cc3)C(=O)N(C3CC3)c3cc(CO)ccc3[C@H]2N1C1CCCCC1` reads -0.0146. The result for `CN(C)CCCNC(=O)[C@@]1(Cc2ccccc2I)c2ccccc2C(=O)N(C2CCCCC2)[C@H]1c1ccc(CO)cc1` reads 1.26; that for `C=CCC(OC(C)=O)[C@@H]1[C@@H](N(Cc2cccc3ccccc23)C(=O)c2ccc(-c3ccccc3)cc2)c2cc(OCCCO)ccc2N1C(=O)Cc1ccc2ccccc2c1` (stereo partly specified), 0.0278.

Turning to `COc1cc(C(O)C2C=CC3C(=O)N(c4ccccc4)C(=O)C3N2Nc2ccccc2F)cc(OC)c1OC` (stereo unspecified), the composite z-score was -0.0146.

Take `C=CCN1C(=O)[C@@]2(O[C@@H](CCn3cc([C@H](O)c4ccccc4)nn3)[C@H]([Si](C)(C)c3ccc(OC)cc3)[C@H]2C)c2cc(N3C(=O)c4cccc5cccc3c45)ccc21`: the composite z-score is -0.138. Compound `COC(=O)[C@H](Cc1ccc(O)cc1)N[C@@H](/C=C/C1CC1)[C@H](O)Cc1ccccc1` registered a composite z-score of -0.214. The result for `COc1ccc([Si](C)(C)[C@@H]2[C@@H](CC(=O)N3CCC[C@H]3CO)O[C@]3(C(=O)N(Cc4cccc(N5CCCCC5=O)c4)c4ccccc43)[C@H]2C)cc1` reads 0.0723; that for `O=C1C[C@@](C(=O)O)(c2ccc([N+](=O)[O-])cc2)[C@@H](c2ccc(CO)cc2)N1C1CCCCC1`, 0.116; that for `CCOC(=O)c1cn(C[C@H](Cc2ccccc2)NC(=O)N[C@H](CO)CCc2oc(C(C)=O)c(C(=O)OC)c2C(=O)OC)nn1`, -0.0553. `NCCCCCCNC(=O)[C@@H]1C[C@@H]2C(=O)N3CCC[C@H]3C(=O)N2[C@@H]1c1cccc(OCCO)c1` registered a composite z-score of -0.0035. The result for `COCCOC(=O)N1C(=O)[C@@]2(c3cc(C#CCCO)ccc31)[C@H](C(N)=O)[C@H]1C(=O)O[C@H](c3ccccc3)[C@H](c3ccccc3)N1[C@@H]2c1ccccc1OCCO` reads -0.0165.
